Screening results as filed in PubChem BioAssay.
Sampled rows, rich in hits. Any-hit rate of the full collection: about 11%.
NPR1 antag: human Npr1 receptor antagonism; HEK293 hNpr1 GloSensor cGMP, ANP-stimulated luminescence; Potency, µM (top dose mostly 46.3 µM), without a hit: at the top dose activity change, negative = inhibition, usual class: inhibitors; 76,000 tested, 1.6% active; calls by dose curve; also: nearly all actives have a fitted effect of over 60% in size
Target sequence (P16066 whole entry, looked up): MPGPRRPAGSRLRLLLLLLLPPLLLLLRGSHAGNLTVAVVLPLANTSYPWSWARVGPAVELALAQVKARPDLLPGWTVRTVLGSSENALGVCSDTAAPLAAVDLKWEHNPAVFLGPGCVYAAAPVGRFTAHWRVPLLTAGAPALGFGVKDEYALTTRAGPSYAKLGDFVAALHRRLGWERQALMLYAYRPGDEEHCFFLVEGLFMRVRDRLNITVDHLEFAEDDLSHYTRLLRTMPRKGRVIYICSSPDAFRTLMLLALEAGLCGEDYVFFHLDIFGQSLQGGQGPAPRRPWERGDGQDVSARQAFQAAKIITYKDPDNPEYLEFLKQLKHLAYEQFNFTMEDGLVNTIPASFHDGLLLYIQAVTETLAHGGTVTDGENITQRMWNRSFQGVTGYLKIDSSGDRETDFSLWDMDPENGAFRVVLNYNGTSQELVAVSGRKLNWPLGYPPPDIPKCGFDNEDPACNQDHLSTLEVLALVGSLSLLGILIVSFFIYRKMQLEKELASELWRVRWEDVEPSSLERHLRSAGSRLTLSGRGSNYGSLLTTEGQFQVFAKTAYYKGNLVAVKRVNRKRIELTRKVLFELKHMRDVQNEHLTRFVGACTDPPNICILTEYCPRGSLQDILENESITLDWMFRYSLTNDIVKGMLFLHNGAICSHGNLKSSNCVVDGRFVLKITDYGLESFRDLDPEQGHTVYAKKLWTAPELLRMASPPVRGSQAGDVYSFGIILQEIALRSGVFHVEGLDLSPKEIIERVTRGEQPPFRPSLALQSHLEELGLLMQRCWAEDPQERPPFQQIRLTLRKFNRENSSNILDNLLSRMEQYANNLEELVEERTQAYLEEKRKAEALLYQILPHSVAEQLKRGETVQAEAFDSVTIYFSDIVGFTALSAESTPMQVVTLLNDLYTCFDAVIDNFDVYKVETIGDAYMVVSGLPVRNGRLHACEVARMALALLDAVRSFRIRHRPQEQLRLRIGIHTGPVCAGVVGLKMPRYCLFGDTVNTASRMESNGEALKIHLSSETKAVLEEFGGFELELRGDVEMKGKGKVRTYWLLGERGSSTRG
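Compound pre-incubated 30 min at room temperature on GloSensor-loaded HEK293 cells stably carrying hNpr1 and the pGS-40F cGMP biosensor. Stimulation uses hNppA at 0.1 nM final; luminescence is taken at baseline and 20 min post-agonist.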
Luciferase inh: inhibitors of firefly (Photinus pyralis) luciferase | P08659 | purified P. pyralis luciferase, luminescence, biochemical | Potency, µM (titrated, usually from 115 µM), hits mostly inhibitors | 76,000 tested, 2.5% active; also: nearly all actives have a fitted effect of over 65% in size
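Luminescence read by CCD imaging after purified firefly luciferase (10nM final) was added to substrate buffer holding 10uM D-luciferin and 10uM ATP, pH 7.5, pre-dosed with compound.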
3T3 cytotox: NIH 3T3 cell cytotoxicity | NIH 3T3 viability, CellTiter-Glo ATP luminescence, 48-72 h | Potency, µM (highest dose often 96.7 µM), inactives show top-dose activity change, negative = cytotoxicity, actives largely listed as inhibitors | 94,000 tested, 4.3% active; also: nearly all actives have a fitted effect of over 55% in size
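Mouse fibroblast NIH 3T3 cells, 400 per well, received compound via pintool and were incubated for 48 or 72 hr prior to CellTiter-Glo ATP luminescence measurement.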
HEK293 tox: HEK 293 cell cytotoxicity; HEK 293 viability, ATP luminescence (CellTiter-Glo), 48-72 h; Potency, µM (highest dose often 115 µM), for the others: top-dose activity change, negative = cytotoxicity, most hits filed as inhibitors; 94,000 tested, 6.6% active; AID 1345083; also: nearly all actives have a fitted effect of over 60% in size
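250 HEK 293 cells/well; compound by pintool; incubated 48 or 72 hr at 37 degree Celsius; CellTiter-Glo added, 10 min RT, luminescence imaged.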
* marks the source's active call; other numbers are inactive results; i = inactive; ? = inconclusive; · = no result given; [ ] = remark or other dose. Unless noted, calls follow the shape of the dose curve; as a rule, active = well fitted curve in the direction sought with a large enough effect; inconclusive = small, poorly fitted or top-dose-only effect, or another doubt; inactive = no such curve, though single readings can be large; an effect the other way counts as inactive or inconclusive. % is scaled to controls: 0 for no effect and ±100 for the full control effect; potency is read from the fitted curve at half-maximal effect.

SMILES	NPR1 antag	Luciferase inh	3T3 cytotox	HEK293 tox
Cc1ccc(CN2CCCCCCNC(=O)CC2c2ccccc2)s1 (centres undefined)	-15%	i	?	40µM*
Cn1ncc2c(C(=O)NCC3CCCCC3)cc(C(C)(C)C)nc21	·	·	-23%[138 µM]	-17%[172 µM]
Cc1cc(C(=O)N2CCC(Cc3ccc(C(N)=O)cc3)CC2)n(C)n1	1%	i	-22%	?
Cc1ccccc1CN1CCC2(CC1)COCCN2C(=O)OCc1ccccc1	-17%[70.6 µM]	i	?	100µM*
Cc1nc(C(=O)N2CC(=O)N(C3CCCCC3)CC(OCc3ccccc3)C2)cs1 (centres undefined)	-10%	i	-1%	-21%
CN1CCCC2(Cc3ccccc3CN(C(=O)CCCC(=O)O)C2)C1 (centres undefined)	·	·	i	i
O=C(NCCc1ccccc1)C1CCCCN1Cc1ccc(-c2ccsc2)cc1 (centres undefined)	·	·	?	28µM*
O=C(NCC1CC1)c1cccc(OC2CN(Cc3ccc(F)cc3Cl)C2)c1	?	i	40µM*	?
COc1ccccc1-c1cccc(CN2CCC(NC(=O)c3ccc(F)cc3)CC2)c1	·	·	?	40µM*
O=C1Cc2c(-c3ccccc3Cl)n[nH]c2CN1CC1CCOCC1	0%[70.6 µM]	i	89µM*	-9%[172 µM]
COCc1ncc(CN2CC[C@@H](c3ccc4ccccc4c3)[C@H](O)C2)cn1	-1%	i	-28%	-16%
CC1Oc2ccc(NC(=O)Cc3ccc(F)cc3)cc2CN(Cc2ccccc2F)C1=O (centres undefined)	-19%	?	?	?
O=C1[C@H]2CN(Cc3ccc(C(F)(F)F)cc3)C[C@H]2C(=O)N1CCc1ccccc1	-29%	i	22µM*	35µM*
Cc1noc2c(-c3cccnc3NCCN(C)C)cc(-c3ccccc3)nc12	1%[70.6 µM]	i	45µM*	89µM*
COc1ccc(-c2cc3nc4c(c(=O)n3[nH]2)CN(C(=O)CCc2ccccc2)CC4)cc1	3%	i	5%	4%
COc1ccccc1-c1ccc(CN2CCCCC2C(=O)NCc2cccc(C(F)(F)F)c2)cc1 (centres undefined)	·	·	?	28µM*
CC(NC(=O)c1ccc2cccc(F)c2n1)c1ccccc1-n1cccn1 (centres undefined)	-2%	35µM*	?	?
O=C(NCCC1CCN(C(=O)Nc2cc(F)cc(F)c2)CC1)c1ccccc1	-4%	28µM*	-26%	?
O=C(c1ccccc1F)N1CCCC2(C1)NC(=O)N(Cc1cccc(Cl)c1)C2=O (centres undefined)	-28%	i	-6%	?
Cc1ccc(-n2c(C3CCN(C(=O)c4nn(C)c5ccccc45)CC3)n[nH]c2=O)cc1	0%	i	8.9µM*	-2%
CC(C)CN(CC(C)C)C[C@H]1O[C@H](Cc2cc(COc3ccccc3)on2)CC[C@@H]1O	5%[70.6 µM]	i	100µM*	100µM*
CN(Cc1ccccc1)[C@H]1[C@H](O)[C@H](CO)O[C@@H]1CNCc1ccc(F)cc1	7%	i	-11%	-15%
Fc1ccc2nc([C@H]3CCN(Cc4ncc[nH]4)C3)[nH]c2c1	-3%[70.6 µM]	i	?	?
Cn1ncc2c(C(=O)NCc3ccc(F)c(F)c3)cc(C(C)(C)C)nc21	·	·	?	56µM*
COc1ccccc1-c1ccnc(-c2nnc(C)n2Cc2ccncc2)c1	-2%[70.6 µM]	i	56µM*	-17%[172 µM]
SMILES	NPR1 antag	Luciferase inh	3T3 cytotox	HEK293 tox
COc1cccc(CNC(=O)c2ccc(-c3ccc(N4CCSCC4)nc3)cc2)c1	?	?	-14%	?
COCc1nc(CCNC(=O)CCc2nc(-c3cccc(C)c3)no2)no1	·	·	-11%	-2%
O=C(Cn1ccn2nc3c(c2c1=O)CCCCC3)Nc1ccccc1F	0%	45µM*	-10%	-26%
Cc1c(-c2ccccc2)[nH]c2c(CNC(=O)CCn3cnnn3)cc(Cl)cc12	2%	?	?	?
COc1cccc(CN2CCC[C@@H](O)[C@H](NC(=O)c3ccc(OCc4ccccc4)cc3)C2)c1	-15%	i	35µM*	?
COc1ccc(C(=O)NCCC2CCN(C(=O)Nc3ccccc3)CC2)cc1OC	3%	i	3%	-6%
CN(C)C(=O)c1ccc(-c2ccc(N3CCCCCC3)nc2)cc1	-23%	18µM*	?	32µM*
CCOc1ccc(NC(=O)c2cc3c(s2)CN(C2CCCC2)C3)cc1	-20%	i	?	?
COc1ccc(-c2ccccc2NC(=O)C2CCCN(Cc3ccccc3O)C2)cc1 (centres undefined)	0%	i	?	25µM*
O=C1NC2(CCCN(Cc3ccccc3C(F)(F)F)C2)Oc2ccccc21 (centres undefined)	-7%	i	?	45µM*
O=C1CC(c2ccccc2)N(Cc2ccc3[nH]ccc3c2)CCCCCN1 (centres undefined)	-15%	i	?	?
CC1(C)[C@H](Cc2cc(CCO)on2)C[C@@H]1NCc1ccncc1	-28%[70.6 µM]	i	?	?
COc1ccc(-c2cc(N3CCC(NC(=O)c4ccc5cc[nH]c5c4)CC3)n[nH]2)cc1	-29%	i	40µM*	?
O=C(NCc1cccs1)C1CCCCN1Cc1ccc(-c2ccsc2)cc1 (centres undefined)	·	·	25µM*	28µM*
Cc1ccc(-c2nc(CNC(=O)C(C)(C)N)[nH]c2-c2ccccn2)cc1	3%	i	-2%	?
Cc1cccc(CNC(=O)C2CCN(C(=O)c3ncn4c3COC(c3ccc(F)cc3)C4)CC2)c1 (centres undefined)	0%	45µM*	5%	3%
CCc1cccc(NC(=O)c2ccc3c(c2)N(C)C2CCCCCN2C3=O)c1 (centres undefined)	0%	?	?	35µM*
COc1ccc(F)cc1-c1ccc(CN2CCC(NC(=O)c3ccc(Cl)cc3)C2)cc1 (centres undefined)	·	·	14µM*	?
CNC(=O)[C@H]1CN(C(=O)NC2CCCC2)[C@]2(C)C(=O)N(CC3CC3)c3ccccc3[C@H]12	·	·	-16%	?
O=C(NCc1nnc2ccc(-c3ccc(F)cc3)nn12)c1ccoc1	5%	i	-11%	-1%
Cc1ccc(-c2cc(N3CCCN(C(=O)c4ccco4)CC3)n[nH]2)cc1C	-10%	i	32µM*	?
COc1cccc(C(=O)NC2CCN(c3nccc(Nc4ccccc4OC)n3)CC2)c1	·	·	?	40µM*
